molecular target: AgAbp1; test: SPOT peptide array binding signal intensity (averaged, normalized) (arbitrary units (background-subtracted, floor 0; scale differs between SH3 domains)); higher = stronger binding of the SH3 domain to the peptide
Procedure, shortened: (§1)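 E. coli BL21(DE3) was used to express GST-fused SH3 domains from four yeast species, which were then purified on glutathione Sepharose. These were incubated at 10 μg/ml in TBS-based blocking buffer overnight at 4°C on cellulose membranes carrying synthetic 15-mer peptides, in which cysteines were replaced by serines. Binding signal is the replicate average of normalized, background-subtracted spot intensity, in arbitrary units that differ between domains.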

Binder | SPOT peptide array binding signal intensity
NENKKLPPAPTVFGL | ≤ 0

molecular target: AgBbc1; test: as above
Procedure, shortened: as §1

Binder | SPOT peptide array binding signal intensity
NENKKLPPAPTVFGL | ≤ 0

molecular target: AgBem1-D1; test: as above
Procedure, shortened: as §1

Binder | SPOT peptide array binding signal intensity
NENKKLPPAPTVFGL | ≤ 0

molecular target: AgBzz1-D1; test: as above
Procedure, shortened: as §1

Binder | SPOT peptide array binding signal intensity
NENKKLPPAPTVFGL | 27

molecular target: AgBzz1-D2; test: as above
Procedure, shortened: as §1

Binder | SPOT peptide array binding signal intensity
NENKKLPPAPTVFGL | 35

molecular target: AgCyk3; test: as above
Procedure, shortened: as §1

Binder | SPOT peptide array binding signal intensity
NENKKLPPAPTVFGL | ≤ 0

molecular target: AgFus1; test: as above
Procedure, shortened: as §1

Binder | SPOT peptide array binding signal intensity
NENKKLPPAPTVFGL | ≤ 0

molecular target: AgHof1; test: as above
Procedure, shortened: as §1

Binder | SPOT peptide array binding signal intensity
NENKKLPPAPTVFGL | 19.5

molecular target: AgHse1; test: as above
Procedure, shortened: as §1

Binder | SPOT peptide array binding signal intensity
NENKKLPPAPTVFGL | 72

molecular target: AgLsb1; test: as above
Procedure, shortened: as §1

Binder | SPOT peptide array binding signal intensity
NENKKLPPAPTVFGL | ≤ 0

molecular target: AgLsb4; test: as above
Procedure, shortened: as §1

Binder | SPOT peptide array binding signal intensity
NENKKLPPAPTVFGL | 25

molecular target: AgMyo5; test: as above
Procedure, shortened: as §1

Binder | SPOT peptide array binding signal intensity
NENKKLPPAPTVFGL | ≤ 0

molecular target: AgNbp2; test: as above
Procedure, shortened: as §1

Binder | SPOT peptide array binding signal intensity
NENKKLPPAPTVFGL | ≤ 0

molecular target: AgRvs167; test: as above
Procedure, shortened: as §1

Binder | SPOT peptide array binding signal intensity
NENKKLPPAPTVFGL | 6.17

molecular target: AgSho1; test: as above
Procedure, shortened: as §1

Binder | SPOT peptide array binding signal intensity
NENKKLPPAPTVFGL | 1550

molecular target: AgSla1-D1-D2; test: as above
Procedure, shortened: as §1

Binder | SPOT peptide array binding signal intensity
NENKKLPPAPTVFGL | 4

molecular target: AgSla1-D3; test: as above
Procedure, shortened: as §1

Binder | SPOT peptide array binding signal intensity
NENKKLPPAPTVFGL | 1.5

molecular target: CaAbp1-D1; test: as above
Procedure, shortened: as §1

Binder | SPOT peptide array binding signal intensity
NENKKLPPAPTVFGL | ≤ 0

molecular target: CaAbp1-D2; test: as above
Procedure, shortened: as §1

Binder | SPOT peptide array binding signal intensity
NENKKLPPAPTVFGL | 3

molecular target: CaBbc1; test: as above
Procedure, shortened: as §1

Binder | SPOT peptide array binding signal intensity
NENKKLPPAPTVFGL | ≤ 0

molecular target: CaBem1-D1; test: as above
Procedure, shortened: as §1

Binder | SPOT peptide array binding signal intensity
NENKKLPPAPTVFGL | ≤ 0

molecular target: CaBzz1-D1; test: as above
Procedure, shortened: as §1

Binder | SPOT peptide array binding signal intensity
NENKKLPPAPTVFGL | 3.5

molecular target: CaBzz1-D2; test: as above
Procedure, shortened: as §1

Binder | SPOT peptide array binding signal intensity
NENKKLPPAPTVFGL | 1.5

molecular target: CaCyk3; test: as above
Procedure, shortened: as §1

Binder | SPOT peptide array binding signal intensity
NENKKLPPAPTVFGL | ≤ 0

molecular target: CaFus1; test: as above
Procedure, shortened: as §1

Binder | SPOT peptide array binding signal intensity
NENKKLPPAPTVFGL | 36.5

molecular target: CaHof1; test: as above
Procedure, shortened: as §1

Binder | SPOT peptide array binding signal intensity
NENKKLPPAPTVFGL | 0.25

molecular target: CaHse1; test: as above
Procedure, shortened: as §1

Binder | SPOT peptide array binding signal intensity
NENKKLPPAPTVFGL | ≤ 0

molecular target: CaLsb1; test: as above
Procedure, shortened: as §1

Binder | SPOT peptide array binding signal intensity
NENKKLPPAPTVFGL | 1.5

molecular target: CaLsb4; test: as above
Procedure, shortened: as §1

Binder | SPOT peptide array binding signal intensity
NENKKLPPAPTVFGL | ≤ 0

molecular target: CaMyo5; test: as above
Procedure, shortened: as §1

Binder | SPOT peptide array binding signal intensity
NENKKLPPAPTVFGL | ≤ 0

molecular target: CaNbp2; test: as above
Procedure, shortened: as §1

Binder | SPOT peptide array binding signal intensity
NENKKLPPAPTVFGL | ≤ 0

molecular target: CaRvs167; test: as above
Procedure, shortened: as §1

Binder | SPOT peptide array binding signal intensity
NENKKLPPAPTVFGL | 1.17

molecular target: CaRvs167-3; test: as above
Procedure, shortened: as §1

Binder | SPOT peptide array binding signal intensity
NENKKLPPAPTVFGL | ≤ 0

molecular target: CaSho1; test: as above
Procedure, shortened: as §1

Binder | SPOT peptide array binding signal intensity
NENKKLPPAPTVFGL | 398

molecular target: CaSla1-D1-D2; test: as above
Procedure, shortened: as §1

Binder | SPOT peptide array binding signal intensity
NENKKLPPAPTVFGL | ≤ 0

molecular target: CaSla1-D3; test: as above
Procedure, shortened: as §1

Binder | SPOT peptide array binding signal intensity
NENKKLPPAPTVFGL | 3.5

molecular target: ScAbp1; test: as above
Procedure, shortened: as §1

Binder | SPOT peptide array binding signal intensity
NENKKLPPAPTVFGL | ≤ 0

molecular target: ScBbc1; test: as above
Procedure, shortened: as §1

Binder | SPOT peptide array binding signal intensity
NENKKLPPAPTVFGL | ≤ 0

molecular target: ScBem1-D1; test: as above
Procedure, shortened: as §1

Binder | SPOT peptide array binding signal intensity
NENKKLPPAPTVFGL | 1

molecular target: ScBzz1-D1; test: as above
Procedure, shortened: as §1

Binder | SPOT peptide array binding signal intensity
NENKKLPPAPTVFGL | 11

molecular target: ScBzz1-D2; test: as above
Procedure, shortened: as §1

Binder | SPOT peptide array binding signal intensity
NENKKLPPAPTVFGL | 6

molecular target: ScCyk3; test: as above
Procedure, shortened: as §1

Binder | SPOT peptide array binding signal intensity
NENKKLPPAPTVFGL | 1

molecular target: ScFus1; test: as above
Procedure, shortened: as §1

Binder | SPOT peptide array binding signal intensity
NENKKLPPAPTVFGL | 8

molecular target: ScHof1; test: as above
Procedure, shortened: as §1

Binder | SPOT peptide array binding signal intensity
NENKKLPPAPTVFGL | 6

molecular target: ScHse1; test: as above
Procedure, shortened: as §1

Binder | SPOT peptide array binding signal intensity
NENKKLPPAPTVFGL | 6.5

molecular target: ScLsb1; test: as above
Procedure, shortened: as §1

Binder | SPOT peptide array binding signal intensity
NENKKLPPAPTVFGL | ≤ 0

molecular target: ScLsb2; test: as above
Procedure, shortened: as §1

Binder | SPOT peptide array binding signal intensity
NENKKLPPAPTVFGL | ≤ 0

molecular target: ScLsb3; test: as above
Procedure, shortened: as §1

Binder | SPOT peptide array binding signal intensity
NENKKLPPAPTVFGL | ≤ 0

molecular target: ScLsb4; test: as above
Procedure, shortened: as §1

Binder | SPOT peptide array binding signal intensity
NENKKLPPAPTVFGL | 6

molecular target: ScMyo3; test: as above
Procedure, shortened: as §1

Binder | SPOT peptide array binding signal intensity
NENKKLPPAPTVFGL | ≤ 0

molecular target: ScMyo5; test: as above
Procedure, shortened: as §1

Binder | SPOT peptide array binding signal intensity
NENKKLPPAPTVFGL | ≤ 0

molecular target: ScNbp2; test: as above
Procedure, shortened: as §1

Binder | SPOT peptide array binding signal intensity
NENKKLPPAPTVFGL | ≤ 0

molecular target: ScPex13; test: as above
Procedure, shortened: as §1

Binder | SPOT peptide array binding signal intensity
NENKKLPPAPTVFGL | 254

molecular target: ScRvs167; test: as above
Procedure, shortened: as §1

Binder | SPOT peptide array binding signal intensity
NENKKLPPAPTVFGL | 0.167

molecular target: ScSho1; test: as above
Procedure, shortened: as §1

Binder | SPOT peptide array binding signal intensity
NENKKLPPAPTVFGL | 2310

molecular target: ScSla1-D1-D2; test: as above
Procedure, shortened: as §1

Binder | SPOT peptide array binding signal intensity
NENKKLPPAPTVFGL | ≤ 0

molecular target: ScSla1-D3; test: as above
Procedure, shortened: as §1

Binder | SPOT peptide array binding signal intensity
NENKKLPPAPTVFGL | 4.5

molecular target: SpAbp1-D1; test: as above
Procedure, shortened: as §1

Binder | SPOT peptide array binding signal intensity
NENKKLPPAPTVFGL | ≤ 0

molecular target: SpBbc1; test: as above
Procedure, shortened: as §1

Binder | SPOT peptide array binding signal intensity
NENKKLPPAPTVFGL | 4.5

molecular target: SpBzz1-D1; test: as above
Procedure, shortened: as §1

Binder | SPOT peptide array binding signal intensity
NENKKLPPAPTVFGL | 126

— the supplement of paper PMC4466140
